Data reported in publication PMC11995724, “Antibiotic target discovery by integrated phenotypic and activity-based profiling of electrophilic fragments” (Cell chemical biology, 2025).
The campaign covered roughly 3,200 compounds. About 75 (2%) showed an effect of 50% or more. The sample as a whole holds a higher share of strong results than the screen did.

These molecules were tested on T1, S. aureus MSSA476. Settings: 25 µM; inhibitor.
T1 construct: MSSA476
Design: species or system S. aureus MSSA476 (TSB) or V. cholerae SAD30 (LB); 384-well bacterial growth screen at 25 uM, OD600 relative to DMSO control

Row | SMILES | % of control remaining
1 | C=CC(=O)Nc1ccc(C(=O)N2CCC3(CC2)OCCCO3)cc1 [2-D16, N-(4-{1,5-dioxa-9-azaspiro[5.5]undecane-9-carbonyl}phenyl)prop-2-enamide] | 123.586%
2 | CCn1c(-c2ccccc2)c(C(=O)CCl)c2ccccc21 [10-E12, 2-chloro-1-(1-ethyl-2-phenyl-1H-indol-3-yl)ethan-1-one] | -0.3125%
3 | N#Cc1ccc(NC(=O)CCl)cc1Cl [4-N03, 2-chloro-N-(3-chloro-4-cyanophenyl)acetamide] | 74.7022%
4 | CC(Cl)C(=O)c1ccc(Cl)cc1 (stereo not shown) [10-O04, 2-chloro-1-(4-chlorophenyl)propan-1-one] | 129.063%
